# TDP1 cell noCPT: qHTS for Inhibitors of human tyrosyl-DNA phosphodiesterase 1 (TDP1): qHTS in cells in absence of CPT | DT40 Tdp1-/- hTDP1 cells, no CPT, ATP luminescence, 48 h | Potency, µM (series often up to 46.2 µM), inactives show at the highest dose activity change, negative = growth inhibition, most hits filed as inhibitors | hit rate 15% among 420,000; note: potency is the fitted concentration of half-maximal effect; nearly all actives have a fitted effect of over 55% in size
#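 Growth kinetics read by CellTiter-Glo luminescence after ≥48 hr at 37 °C. Cells: DT40 Tdp1-/- stably carrying human TDP1, 400 per well, compound exposure in the absence of CPT (DMSO vehicle).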
# ELG1 DNA repair: blocks ELG1-dependent DNA repair in HEK293T cells. HEK293T ELG1-luciferase reporter, luminescence, 16 h; DNA damage induced by 5-fluorouridine. Potency, µM (series often up to 46.1 µM), without a hit: at the highest dose activity change, negative = inhibition, usual class: inhibitors. hit rate 2.3% among 330,000; note: potency is the fitted concentration of half-maximal effect; nearly all actives have a fitted effect of over 55% in size
#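 Overnight (16 hr) co-exposure of 2,000 cells/well to 5-fluorouridine and compound at 37 °C preceded detection. Luciferase was quantified via ONE-Glo luminescence; loss of signal denotes inhibition.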
# DT40 TDP1 CPT: growth inhibition of DT40 Tdp1-/-;hTDP1 cells with camptothecin (screen for TDP1 inhibitors); chicken DT40 Tdp1-/-;hTDP1 cells + 20 nM CPT, ATP luminescence, 48 h; Potency, µM (series often up to 46.2 µM), for inactives: at the top dose activity change, negative = growth inhibition, usual class: inhibitors; hit rate 12% among 420,000; AID 686979; note: potency is the fitted concentration of half-maximal effect; nearly all actives have a fitted effect of over 55% in size
#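 Chicken DT40 Tdp1-/- cells complemented with human TDP1, 400 cells/well, exposed to compounds plus 20 nM camptothecin for at least 48 h at 37 C; viability read as ATP content by CellTiter-Glo luminescence.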
# IL-1B inflam inh: inhibitors of inflammasome signaling (IL-1 beta secretion); THP-1 LPS/ATP IL-1B secretion, AlphaLISA, 16 h; stronger effect = lower value; activity change, % at 57.5 µM; hit rate 4.7% among 360,000; in the data active = activity change below about -50%; inconclusive = mostly about -30% to -49%
#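 THP-1 cells pretreated 1 hr with compounds (up to 57.5 uM final), then stimulated with LPS (250 ng/mL final) plus ATP (1.25 mM final); secreted IL-1B measured by AlphaLISA after 16 hr, decreased signal indicating inhibition.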
# HT1080 IDH1KD tx: HT-1080 IDH1 knockdown cell toxicity (counter line); HT-1080 IDH1 knockdown viability, ATP luminescence, 48 h; Potency, µM (series often up to 46.1 µM), inactives show top-dose activity, negative = toxicity, most hits filed as cytotoxic; hit rate 2% among 360,000; AID 686971;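 note: potency is the fitted concentration of half-maximal effect; 0% = DMSO wells and -100% = cell-free medium wells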
#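 Luminescent ATP read-out (CellTiter-Glo, 10 min at room temperature) after 48 h compound exposure at 37 °C gave viability of IDH1-knockdown HT-1080 cells. Activity was normalised to DMSO and cell-free wells, then fitted as concentration-response curves.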
# HT1080-NT tox: kills 2HG-producing HT-1080-NT fibrosarcoma cells; HT-1080-NT fibrosarcoma viability, CellTiter-Glo ATP luminescence, 48 h; Potency, µM (titrated, usually from 46.1 µM), for inactives: at the highest dose activity, negative = less viability, usual class: cytotoxic; hit rate 1.6% among 360,000; AID 686970;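 note: NT is the 2HG producing partner of a matched IDH1 knockdown line; potency is the fitted concentration of half-maximal effect; 0% = DMSO-treated cells and -100% = media-only wells without cells; nearly all actives have a fitted effect of over 55% in size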
#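 Viability by CellTiter-Glo luminescence after 48 h compound exposure at 37C of HT-1080-NT cells (750/well, RPMI, 5% FBS). % activity scaled between DMSO wells and medium-only wells, then curve-fitted and categorized by curve class.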
# The depositor's hits bear a star; i = inactive; ? = inconclusive; . = no result shown; ! = not active in a repeat. Only some compounds are listed: those with a hit (about 19% of all), similar ones and a draw of the others. Unless noted, calls come from the whole dose curve; as a rule, active = well fitted curve in the direction sought with a large enough effect; inconclusive = small, poorly fitted or top-dose-only effect, or another doubt; inactive = no such curve, though single readings can be large; an effect the other way counts as inactive or inconclusive. Unless noted, % is set by controls: 0 for no effect and ±100 for the full control effect.
SMILES,TDP1 cell noCPT,ELG1 DNA repair,DT40 TDP1 CPT,IL-1B inflam inh,HT1080 IDH1KD tx,HT1080-NT tox
COc1ccc(CNC(=O)CN2C(=O)c3ccccc3C2=O)cc1,0%,11%,0%,14,19%,15%
COc1ccc(OCC(CO)N2CCN(c3ccccc3)CC2)cc1 (stereo not given),-10%,.,5%,-4,8%,9%
CS(=O)(=O)Nc1ccccc1NS(C)(=O)=O,-11%,16%,-1%,-58*,2%,0%
CCN(CC)CCNC(=O)c1cc2c(=O)[nH]c3ccc(C)cc3c2s1,-19%,.,6%,.,.,.
CCC(C)(C)NC(=O)c1cc([N+](=O)[O-])ccc1N1CCOCC1,-24%,16%,1%,0,-2%,-1%
O=C(CCCn1cnc([N+](=O)[O-])n1)Nc1cc(Cl)ccc1O,-12%,3%,2%,22,-12%,-11%
COc1ccc(C(CNC(=O)c2ccc(-n3cnnn3)cc2)N2CCOCC2)cc1 (stereo not given),?,-1%,-19%,-15,9%,4%
CCC/C=C/c1ccc(CN2C(C(C)C)C(=O)N(Cc3cn(CCC4OCCO4)nn3)CCS2(=O)=O)cc1 (stereo not given),13µM*,.,?,-12,?,?
CC(C(=O)NN=C(c1ccccc1)c1ccccc1)N1CCOCC1 (stereo not given),16µM*,0%,?,3,7%,10%
CCN(Cc1ccncc1)S(=O)(=O)c1ccc(C(C)=O)cc1,12µM*,6.5µM*,16µM*,0,-11%,0%
C/C(=N\NC(=O)c1ccc(NS(=O)(=O)c2cccs2)cc1)c1cccs1,-15%,0%,18%,-52*,2%,2%
COc1ccccc1NS(=O)(=O)c1ccc2c(c1)CCN2C(=O)CCC(=O)O,18%,10%,-14%,19,6%,1%
COc1ccc(NC(=O)CN2C(=O)COc3ccc(S(=O)(=O)N4CCOCC4)cc32)cc1Cl,18µM*!,19%,?,?,0%,-1%
O=C(Nc1cccc(F)c1)N1CCN(C(=O)c2ccco2)CC1,15%,5%,-6%,-18,15%,0%
CCOC(=O)C1CCCN(C(=O)c2ccc3nc(-c4ccc(OC)c(OC)c4)c(-c4ccc(OC)c(OC)c4)nc3c2)C1 (stereo not given),?,1.8µM*,29µM*,-8,-14%,-17%
Cc1cccc(-c2noc(CN(C)C(=O)c3ccc4c(c3)OCO4)n2)c1,-20%,-18%,8%,-5,-17%,-23%
COc1ccc(S(=O)(=O)n2nc(-c3ccc(Cl)cc3)cc2N)cc1OC,?,?,?,-2,?,-19%
C=CCNc1nc(Nc2ccccc2F)nc(OCC)n1,-26%,?,?,0,2%,1%
O=C(c1ccc2ccccc2c1)C1CCCN(C(=O)c2cccnc2)C1 (stereo not given),15µM*,-3%,16µM*,i,-23%,-8%
CC(C)(C)OC(=O)CC[C@@H](C(=O)NCCCCCCCCCCC(=O)N1CCN(C(=O)OC(C)(C)C)CC1)n1cc(CCCCCNC(=O)OC(C)(C)C)nn1,4.1µM*,-21%,5.8µM*,5,-3%,-7%
Cc1cc(C)nc(NS(=O)(=O)c2ccc(NC(=O)Cc3ccccc3F)cc2)n1,-7%,-7%,4%,7,-6%,1%
CCNc1ncc2ncc(=O)n(Cc3ccc(F)cc3)c2n1,?,.,18µM*,.,.,.
COc1cccc(C(=O)N2CCC(C(=O)Nc3cccc(Cl)c3)CC2)c1,23µM*,.,10µM*,.,.,.
CCc1ccc(/C=C2\SC(=S)N(CCCC(=O)N3CCCC3)C2=O)cc1,?,.,?,-29,2%,1%
COc1ccc(-c2nc3ccccn3c2NC2CCCCC2)cc1SC1CCCCC1,16µM*,?,?,-75*,?,?

# Compound activity (PubChem BioAssay)
